# Results: publication PMC7862700, “An all-to-all approach to the identification of sequence-specific readers for epigenetic DNA modifications on cytosine”
# How the values were obtained:
# Assay in all cases: DAPPL (digital affinity profiling via proximity ligation, sequencing); 10 mM Tris-HCl pH 7.5, 50 mM NaCl, 1 mM DTT, 4% glycerol, room temperature, 30 min; GST-TFs on glutathione beads, 16-mer random dsDNA library, 0.1% formaldehyde crosslink after washing; high values mean tight binding
# FEV = target: T1, FEV (Homo sapiens, UniProt Q99581 1-238); settings: protein: recombinant; tags: N-terminal GST; dsDNA, one strand shown
# T1 sequence: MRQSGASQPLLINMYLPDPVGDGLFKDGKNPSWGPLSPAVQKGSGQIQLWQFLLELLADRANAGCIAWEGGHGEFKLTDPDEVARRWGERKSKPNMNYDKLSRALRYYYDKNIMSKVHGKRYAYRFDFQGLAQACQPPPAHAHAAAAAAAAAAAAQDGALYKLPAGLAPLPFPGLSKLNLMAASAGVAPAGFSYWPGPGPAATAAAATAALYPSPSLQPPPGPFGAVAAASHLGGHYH
# Summary of the method: (§1)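 After expression in yeast as GST fusions, human transcription factors were bound to glutathione beads, DNA-barcoded and mixed with a tag-only sample. The pools were incubated with 200 nmole of a 16-mer random double-stranded DNA library in Tris/NaCl/DTT/glycerol buffer (30 min, room temperature), washed and crosslinked with 0.1% formaldehyde. Proximity ligation with BsaI/T4 ligase ran for 1 h at 37 °C, before PCR amplification and sequencing on an Illumina NextSeq500. Binding signal is a hexamer's read frequency for a factor divided by its frequency for the tag-only sample.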
# ETV5 = ETV5 (Homo sapiens, UniProt P41161 1-510); settings: protein: recombinant; tags: N-terminal GST; dsDNA, one strand shown
# Summary of the method: as §1
# HSF1 = HSF1 (Homo sapiens, UniProt Q00613 1-529); settings: protein: recombinant; tags: N-terminal GST; chain copies: 3; dsDNA, one strand shown
# Summary of the method: as §1
# SPIC = target: T2, SPIC (Homo sapiens, UniProt Q8N5J4 1-248); settings: protein: recombinant; tags: N-terminal GST; dsDNA, one strand shown
# T2 sequence: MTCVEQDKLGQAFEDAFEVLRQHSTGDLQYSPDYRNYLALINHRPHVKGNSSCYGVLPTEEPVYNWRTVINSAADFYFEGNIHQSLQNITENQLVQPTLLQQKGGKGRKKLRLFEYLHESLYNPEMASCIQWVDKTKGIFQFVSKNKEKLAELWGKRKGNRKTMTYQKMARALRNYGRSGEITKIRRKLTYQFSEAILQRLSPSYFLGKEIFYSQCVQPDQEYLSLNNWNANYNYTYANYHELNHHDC
# Summary of the method: as §1
# ELF4 = ELF4 (Homo sapiens, UniProt Q99607 1-663); settings: protein: recombinant; tags: N-terminal GST; dsDNA, one strand shown
# Summary of the method: as §1
# ELK4 = target: T3, ELK4 (Homo sapiens, UniProt P28324-2 1-405); settings: protein: recombinant; tags: N-terminal GST; dsDNA, one strand shown
# T3 sequence: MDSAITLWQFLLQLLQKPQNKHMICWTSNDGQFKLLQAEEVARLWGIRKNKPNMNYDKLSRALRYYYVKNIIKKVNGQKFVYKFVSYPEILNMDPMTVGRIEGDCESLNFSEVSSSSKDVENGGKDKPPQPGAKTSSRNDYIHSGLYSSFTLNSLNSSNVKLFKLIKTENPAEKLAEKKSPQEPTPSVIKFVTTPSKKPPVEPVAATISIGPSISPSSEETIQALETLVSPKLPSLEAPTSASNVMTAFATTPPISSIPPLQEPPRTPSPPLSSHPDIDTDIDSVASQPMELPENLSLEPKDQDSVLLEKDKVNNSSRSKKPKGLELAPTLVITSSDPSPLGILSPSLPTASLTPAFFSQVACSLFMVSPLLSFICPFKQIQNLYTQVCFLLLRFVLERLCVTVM
# Summary of the method: as §1
# ETV2 = target: T4, ETV2 (Homo sapiens, UniProt O00321 1-342); settings: protein: recombinant; tags: N-terminal GST; dsDNA, one strand shown
# T4 sequence: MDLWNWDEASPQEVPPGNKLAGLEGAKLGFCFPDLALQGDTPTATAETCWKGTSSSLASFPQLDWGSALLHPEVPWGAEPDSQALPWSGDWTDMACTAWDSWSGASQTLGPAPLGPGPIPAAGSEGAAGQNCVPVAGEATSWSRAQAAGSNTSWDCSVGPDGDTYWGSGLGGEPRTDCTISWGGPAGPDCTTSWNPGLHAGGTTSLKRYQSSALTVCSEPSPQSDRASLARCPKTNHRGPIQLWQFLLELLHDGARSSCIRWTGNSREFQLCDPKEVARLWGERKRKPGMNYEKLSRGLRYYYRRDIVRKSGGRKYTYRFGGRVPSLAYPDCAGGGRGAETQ
# Summary of the method: as §1
# ELF3 = target: T5, ELF3 (Homo sapiens, UniProt P78545 1-371); settings: protein: recombinant; tags: N-terminal GST; dsDNA, one strand shown
# T5 sequence: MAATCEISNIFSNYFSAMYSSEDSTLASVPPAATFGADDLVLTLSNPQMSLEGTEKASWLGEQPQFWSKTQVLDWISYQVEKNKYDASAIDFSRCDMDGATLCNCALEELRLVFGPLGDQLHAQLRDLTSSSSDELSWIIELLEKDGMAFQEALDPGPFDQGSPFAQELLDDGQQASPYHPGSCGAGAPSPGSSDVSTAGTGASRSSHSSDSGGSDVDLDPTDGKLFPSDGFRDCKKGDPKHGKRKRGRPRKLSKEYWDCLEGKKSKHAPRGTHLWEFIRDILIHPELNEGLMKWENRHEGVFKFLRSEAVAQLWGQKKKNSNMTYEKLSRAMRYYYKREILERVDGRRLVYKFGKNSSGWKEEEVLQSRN
# Summary of the method: as §1
# CRX = CRX (Homo sapiens, UniProt O43186 1-299); settings: protein: recombinant; tags: N-terminal GST; dsDNA, one strand shown
# Summary of the method: as §1
# ETV1 = ETV1 (Homo sapiens, UniProt P50549 1-477); settings: protein: recombinant; tags: N-terminal GST; dsDNA, one strand shown
# Summary of the method: as §1
# ERF = target: T6, ERF (Homo sapiens, UniProt P50548 1-548); settings: protein: recombinant; tags: N-terminal GST; dsDNA, one strand shown
# T6 sequence: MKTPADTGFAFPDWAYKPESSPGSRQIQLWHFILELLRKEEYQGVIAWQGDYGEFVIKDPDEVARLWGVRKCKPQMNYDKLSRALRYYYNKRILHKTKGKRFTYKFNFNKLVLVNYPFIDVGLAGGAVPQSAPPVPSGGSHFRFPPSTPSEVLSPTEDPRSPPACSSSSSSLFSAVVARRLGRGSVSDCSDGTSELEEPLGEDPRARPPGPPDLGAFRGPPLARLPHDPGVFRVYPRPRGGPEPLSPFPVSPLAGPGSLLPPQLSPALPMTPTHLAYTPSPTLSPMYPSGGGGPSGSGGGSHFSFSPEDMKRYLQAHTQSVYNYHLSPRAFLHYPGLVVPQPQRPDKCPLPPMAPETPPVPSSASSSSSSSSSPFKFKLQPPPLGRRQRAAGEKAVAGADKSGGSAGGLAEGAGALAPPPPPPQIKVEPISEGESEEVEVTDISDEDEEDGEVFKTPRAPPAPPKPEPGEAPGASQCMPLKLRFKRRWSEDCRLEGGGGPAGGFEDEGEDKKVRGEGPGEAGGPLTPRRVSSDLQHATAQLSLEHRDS
# Summary of the method: as §1
# ETV3L = target: T7, ETV3L (Homo sapiens, UniProt Q6ZN32 1-361); settings: protein: recombinant; tags: N-terminal GST; dsDNA, one strand shown
# T7 sequence: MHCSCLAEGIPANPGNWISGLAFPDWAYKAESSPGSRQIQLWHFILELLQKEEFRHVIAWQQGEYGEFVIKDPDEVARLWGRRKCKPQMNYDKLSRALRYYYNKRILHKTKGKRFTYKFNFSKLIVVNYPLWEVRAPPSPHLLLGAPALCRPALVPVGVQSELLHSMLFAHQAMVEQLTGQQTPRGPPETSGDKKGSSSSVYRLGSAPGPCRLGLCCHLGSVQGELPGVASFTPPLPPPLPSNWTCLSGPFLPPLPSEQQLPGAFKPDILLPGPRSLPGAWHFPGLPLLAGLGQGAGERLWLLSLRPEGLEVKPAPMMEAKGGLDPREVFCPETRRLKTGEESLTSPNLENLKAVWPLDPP
# Summary of the method: as §1
# ETS2 = target: T8, ETS2 (Homo sapiens, UniProt P15036 1-469); settings: protein: recombinant; tags: N-terminal GST; dsDNA, one strand shown
# T8 sequence: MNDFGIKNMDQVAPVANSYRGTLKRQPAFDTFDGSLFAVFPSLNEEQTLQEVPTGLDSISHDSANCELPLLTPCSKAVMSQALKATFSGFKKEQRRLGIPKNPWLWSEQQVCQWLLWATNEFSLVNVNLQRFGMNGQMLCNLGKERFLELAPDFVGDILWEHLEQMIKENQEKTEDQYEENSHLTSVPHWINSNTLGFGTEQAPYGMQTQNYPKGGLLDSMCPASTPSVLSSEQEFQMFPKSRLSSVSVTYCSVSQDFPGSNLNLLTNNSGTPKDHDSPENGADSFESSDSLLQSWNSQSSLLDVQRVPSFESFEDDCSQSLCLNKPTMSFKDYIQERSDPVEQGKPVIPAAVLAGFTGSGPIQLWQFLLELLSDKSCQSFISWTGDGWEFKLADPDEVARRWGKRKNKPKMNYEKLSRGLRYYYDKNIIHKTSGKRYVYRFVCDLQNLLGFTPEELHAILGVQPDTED
# Summary of the method: as §1
# SPDEF = target: T9, SPDEF (Homo sapiens, UniProt O95238 1-335); settings: protein: recombinant; tags: N-terminal GST; dsDNA, one strand shown
# T9 sequence: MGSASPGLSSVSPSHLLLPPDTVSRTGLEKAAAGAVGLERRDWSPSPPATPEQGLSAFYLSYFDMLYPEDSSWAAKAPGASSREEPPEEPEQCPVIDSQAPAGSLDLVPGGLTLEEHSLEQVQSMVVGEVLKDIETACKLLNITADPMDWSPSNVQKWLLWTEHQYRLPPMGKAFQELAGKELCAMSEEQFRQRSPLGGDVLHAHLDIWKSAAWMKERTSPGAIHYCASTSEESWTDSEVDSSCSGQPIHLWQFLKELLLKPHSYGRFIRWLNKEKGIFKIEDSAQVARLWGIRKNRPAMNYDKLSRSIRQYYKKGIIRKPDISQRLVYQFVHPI
# Summary of the method: as §1
# ETV7 = target: T10, ETV7 (Homo sapiens, UniProt Q9Y603 1-341); settings: protein: recombinant; tags: N-terminal GST; dsDNA, one strand shown
# T10 sequence: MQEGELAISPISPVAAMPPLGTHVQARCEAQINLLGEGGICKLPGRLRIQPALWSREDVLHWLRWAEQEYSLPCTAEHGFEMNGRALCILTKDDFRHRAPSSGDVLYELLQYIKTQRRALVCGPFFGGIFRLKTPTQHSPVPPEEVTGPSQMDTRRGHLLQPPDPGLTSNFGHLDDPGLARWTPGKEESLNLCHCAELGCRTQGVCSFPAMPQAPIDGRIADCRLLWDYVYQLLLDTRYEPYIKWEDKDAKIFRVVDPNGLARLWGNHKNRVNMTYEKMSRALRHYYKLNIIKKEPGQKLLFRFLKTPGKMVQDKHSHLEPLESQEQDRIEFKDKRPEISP
# Summary of the method: as §1
# ELF5 = target: T11, ELF5 (Homo sapiens, UniProt Q9UKW6-2 1-255); settings: protein: recombinant; tags: N-terminal GST; dsDNA, one strand shown
# T11 sequence: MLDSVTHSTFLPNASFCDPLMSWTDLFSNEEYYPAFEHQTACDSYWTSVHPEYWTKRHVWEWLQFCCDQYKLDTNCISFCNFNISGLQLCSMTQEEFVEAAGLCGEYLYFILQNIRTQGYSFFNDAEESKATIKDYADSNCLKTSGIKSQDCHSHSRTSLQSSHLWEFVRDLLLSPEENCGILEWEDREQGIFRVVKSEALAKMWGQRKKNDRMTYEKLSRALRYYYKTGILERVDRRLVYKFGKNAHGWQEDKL
# Summary of the method: as §1
# ETV3 = target: T12, ETV3 (Homo sapiens, UniProt P41162-2 1-143); settings: protein: recombinant; tags: N-terminal GST; dsDNA, one strand shown
# T12 sequence: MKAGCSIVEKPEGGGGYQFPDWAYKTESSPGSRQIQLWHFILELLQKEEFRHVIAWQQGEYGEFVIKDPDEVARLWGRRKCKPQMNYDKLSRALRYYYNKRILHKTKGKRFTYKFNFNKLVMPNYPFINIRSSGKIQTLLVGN
# Summary of the method: as §1
# ETV6 = ETV6 (Homo sapiens, UniProt P41212 1-452); settings: protein: recombinant; tags: N-terminal GST; dsDNA, one strand shown
# Summary of the method: as §1
# Chain of CRX (O43186 whole entry): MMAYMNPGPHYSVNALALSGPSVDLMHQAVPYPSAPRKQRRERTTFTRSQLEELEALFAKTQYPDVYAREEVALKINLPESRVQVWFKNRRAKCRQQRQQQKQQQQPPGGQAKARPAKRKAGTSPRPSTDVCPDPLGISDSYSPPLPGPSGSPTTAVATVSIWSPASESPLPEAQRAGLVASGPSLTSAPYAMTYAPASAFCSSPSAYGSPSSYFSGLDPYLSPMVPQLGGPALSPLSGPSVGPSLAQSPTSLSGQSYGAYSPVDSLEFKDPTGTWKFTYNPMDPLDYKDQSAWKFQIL
# Chain of HSF1 (Q00613 whole entry): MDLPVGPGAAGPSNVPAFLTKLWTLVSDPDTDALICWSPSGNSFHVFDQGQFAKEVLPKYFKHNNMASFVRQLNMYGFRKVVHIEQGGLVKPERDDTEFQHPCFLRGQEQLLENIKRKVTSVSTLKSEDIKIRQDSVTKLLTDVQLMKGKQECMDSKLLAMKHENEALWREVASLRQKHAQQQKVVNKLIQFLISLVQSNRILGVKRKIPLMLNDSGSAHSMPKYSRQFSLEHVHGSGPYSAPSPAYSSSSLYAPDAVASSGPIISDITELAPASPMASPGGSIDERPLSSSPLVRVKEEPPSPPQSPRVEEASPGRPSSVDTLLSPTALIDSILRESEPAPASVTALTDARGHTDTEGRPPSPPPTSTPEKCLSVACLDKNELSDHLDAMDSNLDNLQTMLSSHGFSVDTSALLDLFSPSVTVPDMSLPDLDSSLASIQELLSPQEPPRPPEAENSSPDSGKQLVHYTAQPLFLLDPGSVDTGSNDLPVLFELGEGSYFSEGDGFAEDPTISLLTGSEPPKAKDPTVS
# Chain of ELF4 (Q99607 whole entry): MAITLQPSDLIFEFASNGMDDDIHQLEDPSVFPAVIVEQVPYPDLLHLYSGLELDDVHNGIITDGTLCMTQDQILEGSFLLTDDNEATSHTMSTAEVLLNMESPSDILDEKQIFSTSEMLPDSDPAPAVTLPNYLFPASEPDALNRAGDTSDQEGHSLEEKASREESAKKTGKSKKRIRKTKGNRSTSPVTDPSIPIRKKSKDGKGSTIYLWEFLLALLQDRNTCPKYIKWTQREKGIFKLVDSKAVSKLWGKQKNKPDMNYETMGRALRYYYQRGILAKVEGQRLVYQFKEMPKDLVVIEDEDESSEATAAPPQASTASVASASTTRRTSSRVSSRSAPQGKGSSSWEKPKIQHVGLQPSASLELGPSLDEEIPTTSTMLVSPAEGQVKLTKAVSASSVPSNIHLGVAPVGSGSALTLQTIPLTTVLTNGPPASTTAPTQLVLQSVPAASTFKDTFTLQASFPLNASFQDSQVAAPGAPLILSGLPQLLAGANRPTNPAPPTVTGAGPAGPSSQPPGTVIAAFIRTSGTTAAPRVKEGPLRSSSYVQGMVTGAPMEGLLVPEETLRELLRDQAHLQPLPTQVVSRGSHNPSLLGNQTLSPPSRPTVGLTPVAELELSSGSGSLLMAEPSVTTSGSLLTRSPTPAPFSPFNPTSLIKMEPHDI
# Chain of ETV1 (P50549 whole entry): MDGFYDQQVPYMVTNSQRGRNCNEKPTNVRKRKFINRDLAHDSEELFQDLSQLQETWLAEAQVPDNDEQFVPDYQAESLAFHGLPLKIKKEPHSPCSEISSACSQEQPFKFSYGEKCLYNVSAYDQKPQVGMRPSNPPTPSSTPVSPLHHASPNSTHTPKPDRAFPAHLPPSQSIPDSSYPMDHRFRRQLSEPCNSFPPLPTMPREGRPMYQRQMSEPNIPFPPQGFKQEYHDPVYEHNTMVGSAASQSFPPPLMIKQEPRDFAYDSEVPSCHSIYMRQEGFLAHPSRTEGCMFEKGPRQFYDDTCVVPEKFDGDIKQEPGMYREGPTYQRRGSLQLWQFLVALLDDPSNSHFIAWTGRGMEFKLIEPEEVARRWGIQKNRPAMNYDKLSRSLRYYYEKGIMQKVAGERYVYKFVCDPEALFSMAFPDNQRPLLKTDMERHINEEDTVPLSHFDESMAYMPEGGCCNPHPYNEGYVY
# Chain of ETV5 (P41161 whole entry): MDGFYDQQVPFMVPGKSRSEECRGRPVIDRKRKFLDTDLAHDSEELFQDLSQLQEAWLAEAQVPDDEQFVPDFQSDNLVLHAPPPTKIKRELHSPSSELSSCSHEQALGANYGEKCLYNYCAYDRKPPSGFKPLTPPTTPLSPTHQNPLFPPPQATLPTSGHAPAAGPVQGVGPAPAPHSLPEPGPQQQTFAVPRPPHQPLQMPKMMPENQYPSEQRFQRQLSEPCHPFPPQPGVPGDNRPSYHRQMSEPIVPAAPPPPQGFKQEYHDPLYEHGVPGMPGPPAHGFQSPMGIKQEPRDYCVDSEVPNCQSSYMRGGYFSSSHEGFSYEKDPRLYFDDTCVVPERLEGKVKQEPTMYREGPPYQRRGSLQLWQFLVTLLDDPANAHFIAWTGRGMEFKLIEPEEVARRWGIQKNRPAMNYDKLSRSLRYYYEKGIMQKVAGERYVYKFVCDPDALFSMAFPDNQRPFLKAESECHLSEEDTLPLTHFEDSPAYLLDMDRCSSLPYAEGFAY
# Chain of ETV6 (P41212 whole entry): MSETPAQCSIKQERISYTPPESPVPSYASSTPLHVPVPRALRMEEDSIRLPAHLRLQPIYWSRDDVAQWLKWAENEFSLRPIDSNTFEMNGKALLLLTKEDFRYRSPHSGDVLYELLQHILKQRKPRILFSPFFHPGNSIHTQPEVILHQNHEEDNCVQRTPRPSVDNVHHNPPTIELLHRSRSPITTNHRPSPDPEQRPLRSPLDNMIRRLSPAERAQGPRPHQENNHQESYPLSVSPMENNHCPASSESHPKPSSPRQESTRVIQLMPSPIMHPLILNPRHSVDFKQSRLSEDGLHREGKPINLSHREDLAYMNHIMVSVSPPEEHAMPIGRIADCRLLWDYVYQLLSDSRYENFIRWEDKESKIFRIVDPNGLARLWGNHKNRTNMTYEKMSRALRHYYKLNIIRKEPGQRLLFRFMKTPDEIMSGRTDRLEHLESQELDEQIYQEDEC
sequence,measurement,setting,value
TATGGC,binding signal,FEV,"1.36 fold enrichment (6-mer frequency, TF over GST control)"
same,binding signal,ETV5,"1.33 fold enrichment (6-mer frequency, TF over GST control)"
same,binding signal,HSF1,"1.2 fold enrichment (6-mer frequency, TF over GST control)"
same,binding signal,SPIC,"1.17 fold enrichment (6-mer frequency, TF over GST control)"
same,binding signal,ELF4,"1.2 fold enrichment (6-mer frequency, TF over GST control)"
same,binding signal,ELK4,"1.2 fold enrichment (6-mer frequency, TF over GST control)"
same,binding signal,ETV2,"1.41 fold enrichment (6-mer frequency, TF over GST control)"
same,binding signal,ELF3,"1.29 fold enrichment (6-mer frequency, TF over GST control)"
same,binding signal,CRX,"1.34 fold enrichment (6-mer frequency, TF over GST control)"
same,binding signal,ETV1,"1.25 fold enrichment (6-mer frequency, TF over GST control)"
same,binding signal,ERF,"1.25 fold enrichment (6-mer frequency, TF over GST control)"
same,binding signal,ETV3L,"1.23 fold enrichment (6-mer frequency, TF over GST control)"
same,binding signal,ETS2,"1.2 fold enrichment (6-mer frequency, TF over GST control)"
same,binding signal,SPDEF,"1.27 fold enrichment (6-mer frequency, TF over GST control)"
same,binding signal,ETV7,"1.26 fold enrichment (6-mer frequency, TF over GST control)"
same,binding signal,ELF5,"1.23 fold enrichment (6-mer frequency, TF over GST control)"
same,binding signal,ETV3,"1.31 fold enrichment (6-mer frequency, TF over GST control)"
same,binding signal,ETV6,"1.29 fold enrichment (6-mer frequency, TF over GST control)"
